Source: PubChem BioAssay (Tox21)
Records with an inconclusive call do not appear. Calls of active or inactive are those of the source. Unless noted, the call rests on the fitted dose curve; in most records, active means well fitted curve in the direction sought with a large enough effect in the repeat runs; inconclusive means weak or mixed curves; inactive means no such curve, though single readings can be large; an effect the other way counts as inactive or inconclusive.

Experiments:
[1] = qHTS assay for small molecule agonists of the p53 signaling pathway (AID 651631; calls by dose curve; further: nearly all actives have a fitted effect of over 15% in size; further: potency means the concentration at half of the fitted maximal effect)
In short: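 HCT-116 cells carrying a stable p53 response element–beta-lactamase reporter were plated, rested 5 h at 37 °C, then exposed to compound in DMSO for 16 h at 37 °C; reporter activity was read as FRET substrate fluorescence after 2 h at room temperature.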

[2] = qHTS assay for small molecules that induce genotoxicity in human embryonic kidney cells expressing luciferase-tagged ATAD5 (AID 651632); further: nearly all actives have a fitted effect of over 15% in size
In short: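 Concentration-response screen for ATAD5 upregulation in HEK293T luciferase reporter cells; 16 hr treatment at 37C, then luminescence after 30 min with Amplite at room temperature.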

[3] = qHTS assay for small molecules that induce genotoxicity in human embryonic kidney cells expressing luciferase-tagged ATAD5 - cell viability (AID 651634; calls by dose curve; further: nearly all actives have a fitted effect of over 25% in size; further: potency means the concentration at half of the fitted maximal effect)
In short: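 15.5 hr compound or vehicle exposure of HEK293T cells expressing luciferase-tagged ATAD5 at 37C; live-cell protease activity is read by fluorescence after 30 min of CellTiter-Fluor.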

[4] = qHTS assay for small molecule disruptors of the mitochondrial membrane potential - cell viability (AID 720634; calls by dose curve; further: nearly all actives have a fitted effect of over 20% in size; further: potency means the concentration at half of the fitted maximal effect)
In short: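 In this qHTS format, HepG2 cells plated overnight were pinned with compound, incubated 1 hr, and assayed for ATP luminescence with CellTiter-Glo after m-MPI dye addition.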

[5] = qHTS assay for small molecule disruptors of the mitochondrial membrane potential (AID 720635); further: potency means the concentration at half of the fitted maximal effect
In short: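 HepG2 cells (2,000/well) attached overnight at 37C, then took compound for 1 hr at 37C, 5% CO2. Mito-MPS dye was added for 30 min; fluorescence was read at 490/535 nm (monomers) and 540/590 nm (aggregates).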

[6] = qHTS assay to test for compound auto fluorescence at 590 nm (red) in HepG2 cells (AID 720674)
In short: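 Intrinsic compound fluorescence in the red window (Ex/Em 540/590 nm) is measured in attached HepG2 cells exposed for 1 hr, DMSO vehicle as baseline, benchmarked to Rose Bengal sodium.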

[7] = qHTS assay to test for compound auto fluorescence at 535 nm (green) in HepG2 cells (AID 720675)
[8] = qHTS assay to test for compound auto fluorescence at 460 nm (blue) in HEK293 cells (AID 720678)
In short: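 Blue-channel (Ex/Em 405/460 nm) intensity measured in HEK293 cultures after overnight compound exposure at 37C; signal expressed relative to triamterene. Cells plated 2,000 per well in 10% dialyzed FBS medium and allowed 4-5 hr to attach.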

[9] = qHTS assay to test for compound auto fluorescence at 590 nm (red) in HEK293 cells (AID 720679)
In short: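 Red-channel autofluorescence (Ex/Em 540/590 nm; Rose Bengal sodium reference) was measured after overnight 37C, 5% CO2 exposure of attached HEK293 cells, 2,000 per well in medium with 10% dialyzed FBS.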

[10] = qHTS assay to test for compound auto fluorescence at 535 nm (green) in HEK293 cells (AID 720680)
[11] = qHTS assay to test for compound auto fluorescence at 460 nm (blue) in HEK293 cell free culture (AID 720681)
In short: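 Test compounds were pinned into cell-free culture medium (DMEM with 10% FBS) and fluorescence was read directly at Ex/Em 405/460 nm. Signals were expressed as fluorescence equivalents of triamterene, with DMSO vehicle as control.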

[12] = qHTS assay to test for compound auto fluorescence at 535 nm (green) in HEK293 cell free culture (AID 720682)
In short: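 Read-out: 485/535 nm fluorescence intensity, calibrated against fluorescein. Medium only (DMEM + 10% FBS, no cells); test compound or DMSO vehicle added by pintool before plate reading.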

[13] = qHTS assay to test for compound auto fluorescence at 590 nm (red) in HEK293 cell free culture (AID 720683)
In short: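 Tox21 10K library compounds were pinned into cell-free DMEM with 10% FBS and fluorescence was read at excitation 540 nm. Activity is expressed as Rose Bengal sodium equivalency.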

[14] = qHTS assay to test for compound auto fluorescence at 590 nm (red) in HepG2 cell free culture (AID 720684)
In short: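 Readout: intrinsic compound fluorescence at 590 nm emission after 540 nm excitation, scaled to Rose Bengal sodium. Matrix was cell-free MEM with 10% FBS; DMSO vehicle wells served as control.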

[15] = qHTS assay to test for compound auto fluorescence at 460 nm (blue) in HepG2 cell free culture (AID 720685)
In short: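 Cell-free plates of MEM plus 10% FBS received 23 nL compound or DMSO vehicle; blue-channel (405/460 nm) intensity scored against triamterene as reference fluorophore.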

[16] = qHTS assay to test for compound auto fluorescence at 535 nm (green) in HepG2 cell free culture (AID 720686)
[17] = qHTS assay to test for compound auto fluorescence at 460 nm (blue) in HepG2 cells (AID 720687)
In short: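 Cells (2,000/well in MEM with 10% FBS) attached overnight at 37 C, then were exposed to compound or DMSO for 1 hr at 37 C, 5% CO2. Fluorescence read at Ex/Em 405/460 nm, expressed as triamterene-equivalent signal.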

[18] = qHTS assay for small molecule agonists of the p53 signaling pathway - cell viability (AID 651633; calls by dose curve; further: series mostly up to about 83 µM; nearly all actives have a fitted effect of over 30% in size)
In short: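 p53RE-bla cells, seeded at 4,000 per well and rested 5 h at 37 C/5% CO2, received compounds in DMSO for 16 h at 37 C. CellTiter-Glo was then added, and luminescence was read after 30 min at room temperature to gauge cytotoxicity.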

[19] = target: Glucocorticoid receptor (Homo sapiens) (UniProt P04150); assay: qHTS assay to identify small molecule agonists of the glucocorticoid receptor (GR) signaling pathway (AID 720691; active means well fitted activation curve with a large enough effect in the signal ratio in the repeat runs, not every such curve was filed as active; the % refers to the signal ratio)
In short: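 Measures GR pathway activation through a GRE-beta-lactamase reporter stably integrated in HeLa cells, with 18 h compound treatment at 37 C and fluorescence detection using a FRET substrate.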

[20] = target: Glucocorticoid receptor (Homo sapiens) (UniProt P04150); assay: qHTS assay to identify small molecule antagonists of the glucocorticoid receptor (GR) signaling pathway (AID 720692; active means well fitted inhibition curve with a large enough effect in the signal ratio in the repeat runs, not every such curve was filed as active; the % refers to the signal ratio)
In short: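 Tox21 10K library screened in concentration-response for blockade of dexamethasone (5 nM final)-induced GRE-bla reporter activity in HeLa cells; 18 h treatment, fluorescence read.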
On the % scale 0 is the no-effect control and ±100 the full control effect.

Chain of Glucocorticoid receptor (Homo sapiens) (P04150 whole entry, looked up): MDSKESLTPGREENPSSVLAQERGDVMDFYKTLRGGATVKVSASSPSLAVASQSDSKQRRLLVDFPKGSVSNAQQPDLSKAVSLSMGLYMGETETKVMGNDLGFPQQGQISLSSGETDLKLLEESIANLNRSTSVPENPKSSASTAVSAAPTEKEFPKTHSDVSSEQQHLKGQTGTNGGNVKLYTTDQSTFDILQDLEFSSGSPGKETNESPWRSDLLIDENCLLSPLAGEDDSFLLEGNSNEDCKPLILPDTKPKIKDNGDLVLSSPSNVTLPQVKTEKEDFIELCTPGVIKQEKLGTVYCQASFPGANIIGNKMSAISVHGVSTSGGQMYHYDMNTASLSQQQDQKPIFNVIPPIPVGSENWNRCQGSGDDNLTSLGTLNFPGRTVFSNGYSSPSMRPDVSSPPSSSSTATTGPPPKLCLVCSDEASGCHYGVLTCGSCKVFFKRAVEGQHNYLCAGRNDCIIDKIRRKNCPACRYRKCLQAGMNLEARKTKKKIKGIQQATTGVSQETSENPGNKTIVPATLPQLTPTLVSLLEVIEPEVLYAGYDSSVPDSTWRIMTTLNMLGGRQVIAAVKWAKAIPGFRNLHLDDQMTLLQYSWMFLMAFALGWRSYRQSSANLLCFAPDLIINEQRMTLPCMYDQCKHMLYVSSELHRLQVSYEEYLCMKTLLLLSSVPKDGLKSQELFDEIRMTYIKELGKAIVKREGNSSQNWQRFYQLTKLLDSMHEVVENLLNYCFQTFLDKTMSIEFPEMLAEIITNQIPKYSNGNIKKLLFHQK

C#C[C@]1(OC(C)=O)CC[C@H]2[C@@H]3CCC4=C/C(=N/O)CC[C@@H]4[C@H]3CC[C@@]21CC
active: Potency [1] 33.5 µM | Potency [3] 18.8 µM | Potency [4] 10.6 µM | Potency [5] 13.3 µM
inactive: Potency [2] | Potency [6] | Potency [7] | Potency [8] | Potency [9] | Potency [10] | Potency [11] | Potency [12] | Potency [13] | Potency [14] | Potency [15] | Potency [16] | Potency [17]

CCCC(=O)OCCc1ccccc1
inactive: Potency [1] | Potency [2] | Potency [18] | Potency [4] | Potency [5] | Potency [6] | Potency [7] | Potency [9] | Potency [10] | Potency [11] | Potency [12] | Potency [13] | Potency [14] | Potency [15] | Potency [16] | Potency [17] | Potency [19]

CCC(=O)OC(=O)CC
inactive: Potency [1] | Potency [2] | Potency [18] | Potency [3] | Potency [4] | Potency [6] | Potency [7] | Potency [8] | Potency [9] | Potency [10] | Potency [11] | Potency [12] | Potency [13] | Potency [14] | Potency [15] | Potency [16] | Potency [17] | Potency [19] | Potency [20]

CCCCCCC1CCCC(=O)O1 (stereo unspecified)
inactive: Potency [1] | Potency [2] | Potency [18] | Potency [3] | Potency [4] | Potency [6] | Potency [7] | Potency [8] | Potency [9] | Potency [10] | Potency [11] | Potency [12] | Potency [13] | Potency [14] | Potency [15] | Potency [16] | Potency [17] | Potency [19] | Potency [20]

CC1=CCC(=C(C)C)CC1
inactive: Potency [1] | Potency [2] | Potency [18] | Potency [3] | Potency [6] | Potency [7] | Potency [8] | Potency [9] | Potency [10] | Potency [11] | Potency [12] | Potency [13] | Potency [14] | Potency [15] | Potency [16] | Potency [17]

NC(=O)c1cccc([N+](=O)[O-])c1
inactive: Potency [1] | Potency [2] | Potency [18] | Potency [3] | Potency [4] | Potency [6] | Potency [7] | Potency [9] | Potency [10] | Potency [11] | Potency [12] | Potency [13] | Potency [14] | Potency [15] | Potency [16] | Potency [17] | Potency [19] | Potency [20]

Nc1ccc(NCCO)c([N+](=O)[O-])c1
inactive: Potency [1] | Potency [2] | Potency [18] | Potency [4] | Potency [6] | Potency [8] | Potency [9] | Potency [10] | Potency [11] | Potency [12] | Potency [13] | Potency [14] | Potency [15] | Potency [16] | Potency [17] | Potency [19] | Potency [20]
active: Potency [5] 15.4 µM

CC(C)(C)NSc1nc2ccccc2s1
active: Potency [5] 24.8 µM
inactive: Potency [1] | Potency [2] | Potency [3] | Potency [4] | Potency [6] | Potency [7] | Potency [8] | Potency [9] | Potency [10] | Potency [11] | Potency [12] | Potency [13] | Potency [14] | Potency [15] | Potency [16] | Potency [17] | Potency [19]

COc1cc(S(=O)(=O)O)c(C)cc1N=Nc1c(O)ccc2cc(S(=O)(=O)O)ccc12
inactive: Potency [1] | Potency [2] | Potency [18] | Potency [4] | Potency [6] | Potency [7] | Potency [8] | Potency [9] | Potency [10] | Potency [11] | Potency [12] | Potency [13] | Potency [14] | Potency [15] | Potency [16] | Potency [17] | Potency [19] | Potency [20]
active: Potency [3] 27.3 µM

CC1(C)CCC[C@]2(C)[C@H]3CC(=O)O[C@]3(C)CC[C@@H]12
inactive: Potency [1] | Potency [2] | Potency [18] | Potency [3] | Potency [4] | Potency [6] | Potency [8] | Potency [9] | Potency [10] | Potency [11] | Potency [12] | Potency [13] | Potency [14] | Potency [15] | Potency [16] | Potency [17] | Potency [19] | Potency [20]

CN(C)Cc1cc(C(C)(C)C)c(O)c(C(C)(C)C)c1
inactive: Potency [1] | Potency [2] | Potency [18] | Potency [3] | Potency [4] | Potency [6] | Potency [7] | Potency [8] | Potency [9] | Potency [10] | Potency [11] | Potency [12] | Potency [15] | Potency [16] | Potency [17] | Potency [19]

CC(=O)CC(=O)Nc1ccc(S(=O)(=O)O)cc1
inactive: Potency [1] | Potency [2] | Potency [18] | Potency [3] | Potency [6] | Potency [8] | Potency [9] | Potency [10] | Potency [11] | Potency [12] | Potency [14] | Potency [15] | Potency [16] | Potency [17] | Potency [19]

O=S(=O)(O)c1ccc(N=Nc2c(O)ccc3ccccc23)cc1
active: Potency [3] 27.3 µM
inactive: Potency [1] | Potency [2] | Potency [18] | Potency [4] | Potency [6] | Potency [7] | Potency [8] | Potency [9] | Potency [10] | Potency [11] | Potency [12] | Potency [13] | Potency [15] | Potency [17] | Potency [19]

Cc1cc(C(C)(C)C)cc(C)c1CC1=NCCN1
inactive: Potency [1] | Potency [2] | Potency [18] | Potency [3] | Potency [4] | fluorescence, relative to Rose Bengal [6] 0.379% [at 18.6 µM] | fluorescence, % of fluorescein control [7] 0.0648% [at 18.6 µM] | fluorescence, % of triamterene [8] -0.0052% [at 18.6 µM] | fluorescence, % of fluorescent control [9] 0.279% [at 18.6 µM] | fluorescence, % of fluorescein [10] 0.178% [at 18.6 µM] | fluorescence, % of fluorescent control [11] 0.0078% [at 18.6 µM] | activity change [12] 0.0172% [at 18.6 µM, stronger effect = higher value] | fluorescence, % of fluorescent control [15] 0.411% [at 18.6 µM] | fluorescence, % of fluorescein control [16] -0.0122% [at 18.6 µM] | fluorescence, % of fluorescent control [17] 0.013% [at 18.6 µM] | Potency [19] | Potency [20]

C[C@@H](O)[C@H](N)C(=O)O
inactive: Potency [1] | Potency [2] | Potency [18] | Potency [3] | Potency [5] | Potency [6] | Potency [7] | Potency [8] | Potency [9] | Potency [10] | Potency [11] | Potency [12] | Potency [13] | Potency [14] | Potency [16] | Potency [17] | Potency [19] | Potency [20]
